# Results reported in PubChem BioAssay AID463173 (ICCB-Longwood Screening Facility, Harvard Medical School, 2010).
# Among all 52,000 compounds or so, about 4,300 (8.3%) were called active. What follows is part of a selection rich in actives, with near analogues and random picks from the rest. Unmarked numbers belong to inactive results. No stated cut-off is given here; in the data, active means survival mostly below about 52% (no sharp cut-off); inactive means mostly above about 56%.
# Test system: DeltatarO mutant
# Assay: growth inhibition of S. aureus wild type versus tarO mutant, primary screen, teichoic acid synthesis inhibitors, RN4220, OD600 (AID 463173)
# Details: OD600, 18 h, active compounds read low, screened at 18.75 µg/mL (by protocol)
row,SMILES,survival
1,O=C(Cn1ccc2cc(S(=O)(=O)N3CCCC3)ccc21)NCc1ccc(Cl)cc1,84%
2,O=C(NCCc1ccc(Cl)cc1)C(=O)NCC(c1ccc2c(c1)OCO2)N1CCOCC1 (stereo not given),117%
3,Clc1cccc(N2CCN(c3ncnc4c3nc3n4CCCCC3)CC2)c1,11% (active)
4,Cc1ccc(-c2nc(C)c(CCNC(=O)C(=O)Nc3ccc(C)c(Cl)c3)s2)cc1,74%
5,C=CCNC(=O)c1cc2sccc2n1Cc1ccccc1,85%
6,CCCn1c2ccccc2c2cnn(CC(=O)N(CCCOC(C)C)Cc3ccco3)c(=O)c21,87%
7,COc1ccc(CNc2ccc(-c3ccc(OC)cc3)nn2)cc1,80%
8,CC(NC(=O)C(=O)Nc1c2c(nn1-c1ccccc1)CSC2)c1ccccc1 (stereo not given),61%
9,Cc1cc2nn(-c3ccc(F)cc3)nc2cc1NC(=O)c1cc(Cl)ccc1Cl,141%
10,Cc1cccc(NC(=O)C2CCCN2S(=O)(=O)c2ccc3nc(-c4ccccc4)[nH]c3c2)c1 (stereo not given),37% (active)
11,Cc1ccc(NC(=O)C(=O)NCCc2sc(-c3ccc(Cl)cc3)nc2C)cc1C,104%
12,CCOc1ccccc1NC(=O)c1cn(C2CCCC2)c(=O)c2c1c1ccccc1n2C,122%
13,O=C(Nc1nnc(S(=O)(=O)N2CCc3ccccc32)s1)c1cccc(Cl)c1,1% (active)
14,CCc1ccc(N(CC(=O)N2CCCCC2)S(C)(=O)=O)cc1,105%
15,CCCOc1ccc(C(=O)Nc2cccc(-c3nc4ccccc4[nH]3)c2)cc1,28% (active)
16,Cc1n[nH]c(C)c1S(=O)(=O)N(CC(=O)NC(C)c1ccccc1)c1ccc(C(C)C)cc1 (stereo not given),54% (active)
17,CCOc1ccc2c(c1)c(=O)c(C(=O)c1ccc(CC)cc1)cn2CC(=O)Nc1ccccc1C,70%
18,COc1ccc(C(=O)NCCn2cc(SCc3cccc(F)c3)c3ccccc32)cc1OC,52%
19,CC(C)OC(=O)c1cccc(NC(=O)Cn2nnc3sc4c(c3c2=O)CCCC4)c1,75%
20,FC(F)(F)c1cccc(-c2nnn3c2nc(NC2CCCCC2)c2ccccc23)c1,13% (active)
21,CCn1cc(C2N3CC4(CC)CN2CC(CC)(C3)C4=O)c2ccccc21 (stereo not given),73%
22,CN(C)CCNC(=O)C(=O)NCC(c1cccnc1)N1CCN(c2ccc(F)cc2)CC1 (stereo not given),69%

row,SMILES,survival
1,Cc1ccc2c(=O)cc(C(=O)Nc3sc4c(c3C(=O)NCc3ccccc3)CCCC4)oc2c1C,89%
2,CCOc1ccc(NC(=O)Cn2cc(C(=O)c3ccccc3)c(=O)c3cc4c(cc32)OCCO4)cc1,73%
3,CCOc1ccc(C(=O)c2cn(Cc3cccc(OC)c3)c3cc4c(cc3c2=O)OCO4)cc1,72%
4,COCCN1Cc2cc3cc4c(cc3nc2SC1=Nc1cccc(OC)c1)OCO4,87%
5,CCOc1ccc(N(CC)C(=O)c2nn(-c3ccc(OC)cc3)c(=O)c3c2c2ccccc2n3C)cc1,82%
6,O=C(NCc1ccccc1)C(=O)NCC(c1cccnc1)N1CCN(c2ccccc2)CC1 (stereo not given),45% (active)
7,COc1ccc(C(=O)Nc2nnc(S(=O)(=O)N(C)c3ccc(C)cc3)s2)cc1,79%
8,COc1ccc2[nH]cc(CCN=C(NC(=O)c3ccccc3F)Nc3nc(C)cc(C)n3)c2c1,99%
9,COc1cccc(C(=O)Nc2nc(-c3nnn(-c4cc(C)ccc4C)c3C)ns2)c1,88%
10,O=C1CN=C(Nc2ccccc2Cl)N1Cc1ccccc1,110%
11,CCOC(=O)c1cc(-c2ccc(F)cc2)n(CCC(=O)Nc2nc3cc(C)c(C)cc3s2)c1C,85%
12,CCN(CC)C(=O)c1c(NC(=O)c2ccccc2F)sc2c1CCC(C(C)(C)C)C2 (stereo not given),-8% (active)
13,CCOC(=O)c1c(NC(=O)c2cc(-c3ccc(Br)cc3)on2)sc(C(C)=O)c1C,88%
14,COc1ccc(CCn2c3c(c(=O)[nH]c2=O)C(NC(=O)c2ccccc2)(C(F)(F)F)C(=O)N3)cc1OC (stereo not given),58%
15,N#C/C(=C\c1ccc(F)cc1)C(=O)NCC1CCCO1 (stereo not given),68%
16,O=C(/C=C/c1ccco1)NC(=S)NC1CCCCC1,115%
17,CSc1nsc(NC(=O)Nc2ccccc2C(F)(F)F)n1,13% (active)
18,Cc1c(-c2nsc(NC(=O)c3cccc(Cl)c3)n2)nnn1-c1ccccc1C(F)(F)F,-4% (active)
19,CCOC(=O)c1c(C)oc2c1cc(NS(=O)(=O)c1ccc(C)cc1)c1ccccc12,56%
20,Clc1ccccc1OCCSc1nnc(-c2cccs2)o1,43%
21,Cc1ccc(CN2CCCn3nc(C(=O)NCc4ccc(N(C)C)cc4)cc3C2=O)cc1,80%
22,COc1ccc(CCNc2ncnc3onc(C)c23)c(OC)c1,100%

row,SMILES,survival
1,Cn1c(SCCC(=O)O)nc2ccccc21,83%
2,CS(=O)(=O)N1CCc2cc(C(=O)NCc3ccccc3)ccc21,81%
3,CC(=O)c1ccc(N2CCN(S(=O)(=O)c3ccc4c(c3)C(C)(C)C(=O)N4)CC2)cc1,64%
4,O=C(Nc1nnc(S(=O)(=O)N2CCCCC2)s1)c1ccc(F)cc1,79%
5,CCOc1ccc(CCNC(=O)c2ccc3c(c2)nc2n3CCOC2)cc1OCC,79%
6,Cc1cc(S(=O)(=O)Nc2ccc(O)c(Sc3nc4ccccc4s3)c2)ccc1Cl,-1% (active)
7,Cc1ccccc1CNC(=O)C(=O)NCC(c1ccc2c(c1)OCO2)N1CCOCC1 (stereo not given),87%
8,CCc1nn(Cc2cccc(F)c2)c(=O)c2cc3cc(C)ccc3n12,40% (active)
9,CCCN1CCN(CCCNC(=O)c2ccc3c(c2)sc2nc(-c4ccc(OC)cc4)cn23)CC1,73%
10,COC(=O)c1ccccc1NC(=O)N(Cc1ccc(C)cc1)Cc1cccn1-c1nnc(N2CCCC2=O)s1,123%
11,Cc1ccc(N2C(=O)CSC23C(=O)N(CC(=O)NC2CCCCC2)c2ccccc23)cc1C (stereo not given),94%
12,CC12CN3CC(C)(CN(C1)C3(C)CSc1c[nH]c3ccccc13)C2=O (stereo not given),76%
13,Cc1ccc(N2CCN(C(=O)C3CCN(S(=O)(=O)c4ccc5c(c4)oc(=O)n5C)CC3)CC2C)cc1 (stereo not given),109%
14,Cc1oc(-c2ccccc2)nc1C(=O)O,72%
15,COc1cccc(C(=O)c2sc(Nc3ccc(F)c(Cl)c3)nc2N)c1,55%
16,Cc1c(C(=O)Nc2ccc(F)c(C(F)(F)F)c2)sc2nc(-c3ccccc3)cn12,105%
17,Cc1cc(C)n2nc(NCc3ccccc3Cl)nc2n1,90%
18,COc1cc2ncc(C(=O)c3ccc(C)cc3)c(N3CCCCC3)c2cc1OC,2% (active)
19,Cc1ccc(C(=O)c2cn(CC(=O)NCc3ccccc3)c3nc(C)ccc3c2=O)cc1,95%
20,COc1ccc(-n2c(=O)[nH]c3cc(C(=O)NCCc4ccccc4)ccc3c2=O)cc1OC,94%
21,COc1ccc(CCNC(=O)c2c[nH]n3c(=O)c(Cc4ccccc4Cl)c(C)nc23)cc1OC,32% (active)
